Assay [1] in a line: qHTS assay for small molecules that induce genotoxicity in human embryonic kidney cells expressing luciferase-tagged ATAD5 (AID 651632). Note: nearly all actives have a fitted effect of over 15% in size. Note: potency is the fitted concentration of half-maximal effect. The method in brief:
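DMSO vehicle served as the control. HEK293T reporter cells, 16 hr at 37C, then 30 min Amplite at room temperature; ATAD5 induction is measured as luciferase activity.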

The nature of assay [2]: qHTS assay for small molecules that induce genotoxicity in human embryonic kidney cells expressing luciferase-tagged ATAD5 - cell viability (AID 651634; calls by dose curve; note: nearly all actives have a fitted effect of over 25% in size; note: potency is the fitted concentration of half-maximal effect). The gist of the method: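 Here HEK293T cells with the ATAD5 luciferase reporter are incubated with test compounds for 15.5 hr, and cytotoxicity is then gauged by measuring protease activity in live cells using fluorescence.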
In general terms: qHTS replaces the single test concentration by a dilution series.

Assay [3] in a line: qHTS assay for small molecule disruptors of the mitochondrial membrane potential (AID 720635). Note: potency is the fitted concentration of half-maximal effect. The method in brief:
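HepG2 cells exposed to compound 1 hr at 37C, then Mito-MPS dye 30 min. Ratio read of aggregate (540/590 nm) versus monomer (490/535 nm) fluorescence.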

A short description of assay [4]: qHTS assay to test for compound auto fluorescence at 590 nm (red) in HepG2 cells (AID 720674). The gist of the method:
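Seeding: 2,000 HepG2 cells/well, MEM/10% FBS, overnight 37 C. Dosing: compound vs DMSO. Incubation: 1 hr, 37 C, 5% CO2. Read: fluorescence 540 ex/590 em, Rose Bengal sodium as red reference.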

Assay [5] is described as follows: qHTS assay to test for compound auto fluorescence at 535 nm (green) in HepG2 cells (AID 720675).
Assay [6] in a line: qHTS assay to test for compound auto fluorescence at 460 nm (blue) in HEK293 cells (AID 720678). The gist of the method: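 After cell attachment (4-5 hr, 37C), compounds were pinned onto HEK293 monolayers in 10% dialyzed FBS medium. The blue channel (405/460 nm) was read following overnight culture. Equivalency was calculated against triamterene.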
Assay [7] in a line: qHTS assay to test for compound auto fluorescence at 590 nm (red) in HEK293 cells (AID 720679). The gist of the method: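 Plates of HEK293 cells (10% dialyzed FBS) are treated with 23 nL compound or DMSO vehicle after a 4-5 hr attachment period, incubated overnight at 37C, and read for red fluorescence at 540/590nm.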
Assay [8] can be described thus: qHTS assay to test for compound auto fluorescence at 535 nm (green) in HEK293 cells (AID 720680).
Assay [9] is described as follows: qHTS assay to test for compound auto fluorescence at 460 nm (blue) in HEK293 cell free culture (AID 720681). The method in brief:
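Compounds were added to cell-free DMEM with 10% FBS and fluorescence read directly. The blue channel used 405 nm excitation and 460 nm emission, with triamterene as the reference fluorophore.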

The nature of assay [10]: qHTS assay to test for compound auto fluorescence at 535 nm (green) in HEK293 cell free culture (AID 720682). The gist of the method:
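Green-label autofluorescence (485 nm excitation, 535 nm emission) measured on compound added to cell-free culture medium (DMEM, 10% FBS). Output is expressed relative to fluorescein.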

A short description of assay [11]: qHTS assay to test for compound auto fluorescence at 590 nm (red) in HEK293 cell free culture (AID 720683). The gist of the method:
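Cell-free wells of DMEM with 10% FBS received compound, and intrinsic fluorescence was read at excitation/emission 540/590 nm. Values expressed as equivalence to Rose Bengal sodium.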

A short description of assay [12]: qHTS assay to test for compound auto fluorescence at 590 nm (red) in HepG2 cell free culture (AID 720684). The method in brief:
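Auto fluorescence equivalency versus Rose Bengal sodium, red channel Ex/Em 540/590 nm; compounds in cell-free MEM/10% FBS; DMSO vehicle control.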

A short description of assay [13]: qHTS assay to test for compound auto fluorescence at 460 nm (blue) in HepG2 cell free culture (AID 720685). The gist of the method:
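Cell-free plates of MEM plus 10% FBS received 23 nL compound or DMSO vehicle; blue-channel (405/460 nm) intensity scored against triamterene as reference fluorophore.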

A short description of assay [14]: qHTS assay to test for compound auto fluorescence at 535 nm (green) in HepG2 cell free culture (AID 720686).
Assay [15] can be described thus: qHTS assay to test for compound auto fluorescence at 460 nm (blue) in HepG2 cells (AID 720687). The method in brief:
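HepG2 cells in MEM with 10% FBS, attached overnight at 37 C, were exposed to compound or DMSO for 1 hr at 37 C, 5% CO2. Blue fluorescence was read at 405/460 nm, with triamterene as reference fluorophore.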

In assay [16] the target is Glucocorticoid receptor (Homo sapiens) (UniProt P04150). In words: qHTS assay to identify small molecule agonists of the glucocorticoid receptor (GR) signaling pathway (AID 720691; active = well fitted activation curve with a large enough effect in the signal ratio in the repeat runs, not every such curve was filed as active; inconclusive = weak or mixed curves, or effect the other way; inactive = no such curve, though single readings can be large or run the other way; the % refers to the signal ratio; note: potency is the fitted concentration of half-maximal effect). The gist of the method:
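Compounds in DMSO, alongside positive controls, were added to GR-bla HeLa reporter cells and incubated 18 h at 37 C; GRE-driven beta-lactamase was detected by fluorescence after 2 h with FRET substrate at room temperature.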

The target is the same in assay [17]. In words: qHTS assay to identify small molecule antagonists of the glucocorticoid receptor (GR) signaling pathway (AID 720692; active = well fitted inhibition curve with a large enough effect in the signal ratio in the repeat runs, not every such curve was filed as active; inconclusive = weak or mixed curves, or effect the other way; inactive = no such curve, though single readings can be large or run the other way; the % refers to the signal ratio; note: potency is the fitted concentration of half-maximal effect). The gist of the method: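 In a 1536-well cell format, compounds were added 4 h after seeding GR-bla HeLa cells, together with dexamethasone at 5 nM final; reporter activity was measured by FRET-substrate fluorescence following 18 h at 37 C.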

Assay [18] in a line: qHTS assay for small molecule disruptors of the mitochondrial membrane potential - cell viability (AID 720634; calls by dose curve;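 note: human HepG2 liver cancer cells; series mostly up to about 83 µM; nearly all actives have a fitted effect of over 20% in size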). The method in brief: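 Viability of HepG2 cells is scored from ATP content by luminescence; cells are exposed to compound for 1 hr at 37 C and 5% CO2, then dosed with m-MPI dye before the CellTiter-Glo reagent.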
Assay [19] in a line: qHTS assay for small molecule agonists of the p53 signaling pathway - cell viability (AID 651633; calls by dose curve;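 note: p53RE-bla HCT reporter cells with a stable beta-lactamase p53 reporter; series mostly up to about 83 µM; nearly all actives have a fitted effect of over 30% in size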). The method in brief:
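p53RE-bla cells were treated with compound for 16 hours at 37 C. Cytotoxicity was then measured as CellTiter-Glo luminescence after 30 min at room temperature.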

The text below walks through data of PubChem BioAssay (Tox21).

Structures are written as SMILES. Unmarked numbers belong to inactive results. Activity calls are given as the source filed them. Unless noted, calls come from the whole dose curve; as a rule, active = well fitted curve in the direction sought with a large enough effect in the repeat runs; inconclusive = weak or mixed curves; inactive = no such curve, though single readings can be large; an effect the other way counts as inactive or inconclusive.
% is set by controls: 0 for no effect and ±100 for the full control effect.

Sequence of Glucocorticoid receptor (Homo sapiens) (P04150 whole entry, looked up): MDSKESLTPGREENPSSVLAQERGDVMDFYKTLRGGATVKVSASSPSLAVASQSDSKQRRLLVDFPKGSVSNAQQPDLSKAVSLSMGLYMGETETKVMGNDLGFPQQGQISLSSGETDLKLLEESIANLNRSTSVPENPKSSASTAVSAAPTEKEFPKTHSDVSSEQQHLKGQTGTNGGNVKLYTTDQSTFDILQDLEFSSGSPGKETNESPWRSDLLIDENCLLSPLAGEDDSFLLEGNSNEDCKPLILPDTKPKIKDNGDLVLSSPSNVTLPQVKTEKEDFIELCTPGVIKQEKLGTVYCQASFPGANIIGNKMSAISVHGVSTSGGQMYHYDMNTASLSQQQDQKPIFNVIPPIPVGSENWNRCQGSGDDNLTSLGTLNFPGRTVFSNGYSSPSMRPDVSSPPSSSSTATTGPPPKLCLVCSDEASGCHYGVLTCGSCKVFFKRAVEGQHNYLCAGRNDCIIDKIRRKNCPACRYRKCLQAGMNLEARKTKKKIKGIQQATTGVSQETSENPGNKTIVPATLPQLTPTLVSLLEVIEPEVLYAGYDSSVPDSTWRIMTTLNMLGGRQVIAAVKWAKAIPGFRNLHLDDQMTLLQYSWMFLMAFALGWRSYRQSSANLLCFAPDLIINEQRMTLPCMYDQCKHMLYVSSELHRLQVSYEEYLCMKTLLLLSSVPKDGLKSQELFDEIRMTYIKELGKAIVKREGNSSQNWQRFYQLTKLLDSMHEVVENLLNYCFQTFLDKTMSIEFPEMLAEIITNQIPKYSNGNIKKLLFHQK

With `Oc1ccc2c(c1)OC[C@@H](N1CCC(O)(c3ccc(F)cc3)CC1)[C@H]2O`, the Potency in [1] is 7.5 µM (active); in assay [3] it was 33.5 µM (active). Also, the Potency result in assay [2], in assay [6], in assay [9], in assay [13], in assay [15] and in assay [16] was “inactive” throughout. For the same compound, the Potency result in assay [17] is “inactive”. For the same compound, the result in assay [4], in [5], in [7], in assay [8], in assay [10] and in [11] was inactive. Also, the outcome in assay [12] and in [14] was inactive.

Turning to `COC[C@H](c1ccc(C(F)(F)F)cc1)N1CCN(C2(C)CCN(C(=O)c3c(C)ncnc3C)CC2)C[C@H]1C`, the Potency result in assay [1], in assay [2], in assay [18], in assay [6], in assay [9] and in [13] was “inactive” throughout. For the same compound, the Potency result in assay [15], in assay [16] and in [17] was “inactive” throughout. Besides, the call in [4], in assay [5], in [7], in assay [8], in assay [10] and in assay [11] was inactive. Besides, the call in [12] and in assay [14] was inactive.

Turning to `C=C(C)C(=O)OCCCCCCCCCCCCCCCCCC`, the Potency result in [1], in assay [19], in [2], in [16] and in assay [17] was “inactive” throughout. In assay [4], the fluorescence, relative to Rose Bengal was -0.0569% [at 18.6 µM]. Moreover, the fluorescence, % of fluorescein control is -0.0046% [at 18.6 µM] in assay [5] and -0.0135% [at 18.6 µM] in [14]. The fluorescence, % of triamterene in [6] is -0.0754% [at 18.6 µM]. For the same compound, the fluorescence, % of fluorescent control in assay [7] is 0.299% [at 18.6 µM]; in assay [9] it was -0.0848% [at 18.6 µM]; in assay [11] it was -0.0264% [at 18.6 µM]; in assay [13] it was -0.0261% [at 18.6 µM]; in assay [15], 0.214% [at 18.6 µM]. Also, the fluorescence, % of fluorescein in assay [8] is 0.0795% [at 18.6 µM]. In assay [10], the activity change is -0.0033% [at 18.6 µM]. Further, the fluorescence, % of Rose Bengal in assay [12] was -0.0496% [at 18.6 µM].

With `COC(=O)C1=C(C)NC(C)=C(C(=O)OCC(C)=O)C1c1ccccc1[N+](=O)[O-]` (stereo not given), the Potency result in assay [1], in assay [18], in assay [6], in assay [9], in assay [13] and in assay [15] was “inactive” throughout. In assay [16], the Potency result is “inactive”. The Potency was 23.7 µM (active) in assay [2], 9.44 µM (active) in assay [3] and 21.3 µM (active) in assay [17]. For the same compound, the compound was classed as inactive in assay [4], in assay [5], in assay [7], in assay [8], in assay [10] and in assay [11]. For the same compound, the result in [12] and in assay [14] was inactive.

Take `O=C1OC(=O)c2cc([N+](=O)[O-])ccc21`: the Potency result in assay [1], in assay [2], in assay [18], in assay [3], in assay [6] and in [9] was “inactive” each time. Moreover, the Potency entry in assay [13], in [15], in assay [16] and in [17] was “inactive” each time. Besides, the result in assay [4], in assay [5], in assay [7], in [8], in assay [10] and in assay [11] was inactive. Moreover, the call in assay [12] and in assay [14] was inactive.

For the compound `CCCC=O`, the Potency result in [19], in [2], in assay [18], in assay [3], in assay [6] and in assay [9] was “inactive” throughout. Also, the Potency entry in assay [13], in [15], in assay [16] and in [17] was “inactive” in each case. The result in [4], in assay [5], in assay [7], in [8], in assay [10] and in [11] was inactive. Besides, the result in assay [12] and in assay [14] was inactive.

As to `COc1ccc(COC=O)cc1`, the Potency result in assay [1], in [2], in [18], in assay [3], in [6] and in assay [9] was “inactive” in each case. The Potency result in assay [13], in assay [15], in [16] and in [17] was “inactive” each time. The call in assay [4], in assay [5], in assay [7], in assay [8], in [10] and in assay [11] was inactive. The outcome in assay [12] and in [14] was inactive.

As for `CCCC(=O)O[C@]1(C(=O)CCl)[C@@H](C)C[C@H]2[C@@H]3CCC4=CC(=O)C=C[C@]4(C)[C@@]3(F)C(=O)C[C@@]21C`, the Potency entry in assay [1], in [2], in [18], in assay [6], in assay [9] and in [13] was “inactive” in each case. In addition, the Potency entry in assay [15] is “inactive”. The results for the Potency in assay [3] and in assay [16] were 23.7 µM (active) and 0.0239 µM [inconclusive] (active), respectively. Also, the result in [4], in [5], in assay [7], in assay [8], in assay [10] and in assay [11] was inactive. Moreover, the compound was classed as inactive in assay [12] and in assay [14].

In the case of `NC(=O)c1c(Cl)cccc1Cl`, the Potency result in assay [1], in [2], in assay [18], in assay [6], in assay [9] and in [13] was “inactive” each time. The Potency result in assay [15] is “inactive”. Besides, the compound was classed as inactive in assay [4], in [5], in [7], in [8], in [10] and in assay [11]. Also, the outcome in assay [12] and in assay [14] was inactive.

With `CCC(C)(C)C1CCC(OC)CC1` (stereo not given), the Potency result in assay [1], in [2], in [18], in assay [6], in [9] and in assay [13] was “inactive” throughout. Also, the Potency result in [15] was “inactive”. For the same compound, the compound was called inactive in assay [4], in assay [5], in assay [7], in assay [8], in [10] and in assay [11]. Also, the result in assay [12] and in [14] was inactive.
